# Measured values published in PubChem BioAssay AID1645853 (Buhrlage Lab, Dana-Farber Cancer Institute and Novartis …, 2021).
# Out of some 47,000 compounds screened, about 2,000 (4.3%) were called active. No stated cut-off is given here; in the data, active means inhibition above about 30%; inactive means the rest. The entries come from a sample that favours actives as a whole.
# Biological target: Ubiquitin carboxyl-terminal hydrolase 8 (Homo sapiens) (UniProt P40818)
# Experiment: blocks human USP8 ubiquitin-rhodamine cleavage (AID 1645853)
# Conditions: purified USP8, Ub-rhodamine cleavage fluorescence, 30 min; at 20 µM; hits give high values
# Chain of Ubiquitin carboxyl-terminal hydrolase 8 (Homo sapiens) (P40818 whole entry, looked up): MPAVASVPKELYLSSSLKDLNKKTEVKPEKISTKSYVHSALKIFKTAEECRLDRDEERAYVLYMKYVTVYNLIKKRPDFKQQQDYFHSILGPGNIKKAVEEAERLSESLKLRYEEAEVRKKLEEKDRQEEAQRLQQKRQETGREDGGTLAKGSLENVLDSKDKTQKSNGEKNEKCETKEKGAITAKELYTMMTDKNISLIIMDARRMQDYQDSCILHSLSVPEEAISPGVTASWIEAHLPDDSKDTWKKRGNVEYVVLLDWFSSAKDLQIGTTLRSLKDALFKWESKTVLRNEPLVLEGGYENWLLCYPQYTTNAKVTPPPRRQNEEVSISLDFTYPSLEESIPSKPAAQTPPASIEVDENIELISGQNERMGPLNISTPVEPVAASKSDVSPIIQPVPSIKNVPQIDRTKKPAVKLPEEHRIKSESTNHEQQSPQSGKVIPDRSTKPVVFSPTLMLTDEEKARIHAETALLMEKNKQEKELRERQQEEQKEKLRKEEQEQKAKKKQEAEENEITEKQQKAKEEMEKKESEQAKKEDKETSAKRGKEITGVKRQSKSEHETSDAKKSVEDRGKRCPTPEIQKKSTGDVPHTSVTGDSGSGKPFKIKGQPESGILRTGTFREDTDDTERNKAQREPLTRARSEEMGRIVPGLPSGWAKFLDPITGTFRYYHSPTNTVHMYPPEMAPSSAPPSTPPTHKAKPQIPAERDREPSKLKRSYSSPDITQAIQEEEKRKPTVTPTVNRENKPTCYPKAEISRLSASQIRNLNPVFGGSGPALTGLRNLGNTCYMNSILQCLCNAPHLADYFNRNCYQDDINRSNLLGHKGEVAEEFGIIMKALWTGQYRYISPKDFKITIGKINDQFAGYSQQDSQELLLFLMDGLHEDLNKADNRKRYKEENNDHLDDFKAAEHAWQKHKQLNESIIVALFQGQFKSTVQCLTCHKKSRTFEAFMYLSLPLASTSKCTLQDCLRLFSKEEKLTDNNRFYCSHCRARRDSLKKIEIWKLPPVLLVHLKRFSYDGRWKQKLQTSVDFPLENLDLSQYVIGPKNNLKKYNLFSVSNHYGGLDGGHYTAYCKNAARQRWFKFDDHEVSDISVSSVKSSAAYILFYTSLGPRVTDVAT
row,Compound,inhibition
1,O=C1NC(c2ccccc2)=N/C1=C/c1ccc(F)cc1,-0.962% (inactive)
2,Cc1ccc(C)c(NC(=O)c2cn(C)cc3c(=O)n(-c4ccccc4)nc2-3)c1,-13.8% (inactive)
3,COCCNC(=O)c1ccc2nnc3ncn(C(C)C)c3c2c1,-31.7% (inactive)
4,O=C(NC1CCCCC1)c1ccc2c(=O)nc3c(-c4ccccc4F)n[nH]n3c2c1,49.8% (active)
5,CSCCC(NC(=O)C1CCCC1)c1nc2ccccc2[nH]1 (centres undefined),-5.64% (inactive)
6,C#CCOc1ccc(CN2CCc3nc(-c4cccnc4)[nH]c(=O)c3C2)cc1OC,13.3% (inactive)
7,CNC(=O)C1(C)CN(C(=O)c2ccc3[nH]c(C)c(C)c3c2)CCO1 (centres undefined),-61.8% (inactive)
8,N=C(N)C1CN(Cc2ccccc2)C(=O)NC1=O (centres undefined),-100% (inactive)
9,COc1cccc(-n2c(=O)[nH]c3c(C(N)=O)nc(-c4ccccn4)nc32)c1,-282% (inactive)
10,O=C(CSc1nnc(-c2ccncc2)o1)Nc1cccc(Cl)c1,4.92% (inactive)
11,O=C(NCc1ccc2c(c1)OCO2)C1=CCN(Cc2ccccc2)CC1,-26.8% (inactive)
12,CC(C)Cc1cc(-c2nn3c(-c4ccccc4Cl)nnc3s2)n[nH]1,-0.275% (inactive)
13,COc1cc(CN2CCCC(c3ncc(Cl)cc3S(C)(=O)=O)C2)cc(OC)c1 (centres undefined),-1.79% (inactive)
14,NC(=O)c1ccc(CN2CCC3(CC2)CC3c2nc(-c3cccc(Cl)c3)no2)cc1 (centres undefined),-39.4% (inactive)
15,O=C(Nc1cccc2ccccc12)N1CCN(Cc2ccc3c(c2)OCO3)CC1,61.7% (active)
16,COc1ccccc1CNC(=O)c1c(O)c2cccnc2n(-c2ccccc2)c1=O,80.6% (active)
17,COc1cc(C(=O)Nc2ccc(-c3nc4cnccc4o3)cc2)cc(OC)c1OC,-3.3% (inactive)
18,COc1ccc(-c2nc3c(c(=O)c4ccccc4n3C)c(=O)n2Cc2ccco2)cc1,89.7% (active)
19,Cc1ccc(N2CCCS2(=O)=O)cc1NC(=O)Cc1ccc(Cl)cc1,15.3% (inactive)
20,O=C(Nc1cc(Cl)ccc1F)c1cnc(-c2ccccc2)nc1-c1ccncc1,-14% (inactive)
21,CO\C=C(C(=O)OC)/C(=C\C=C\c1ccccc1)CO,-79.7% (inactive)
22,NC(=O)c1ccc(NC(=O)Cc2cc(-c3ccc(Cl)cc3)on2)cc1,62.4% (active)
23,COc1cccc(NC(=O)Nc2nccn(-c3ccccc3)c2=O)c1,5.06% (inactive)

row,Compound,inhibition
1,COc1ccc(-c2nc(-c3cccs3)no2)cc1OC,-15.4% (inactive)
2,Cc1ccc(Cn2cc(-c3noc(-c4ccccn4)n3)nn2)cc1,-56.3% (inactive)
3,Cn1cc(-c2nc(C(=O)Nc3ccc(F)cc3)cs2)c2cccnc21,30.4% (active)
4,COc1ccc(C2CC(=O)c3cnc(NCc4ccco4)nc3C2)c(OC)c1 (centres undefined),-0.335% (inactive)
5,O=C(c1ccc(N2CCCC2)nn1)N1CCN(c2ccccn2)CC1,-50.6% (inactive)
6,COc1ccccc1CNC(=O)c1ccccc1N1C(=O)[C@@H]2Cc3c([nH]c4ccccc34)C(C)N2C1=O (some centres undefined),-25.4% (inactive)
7,O=C(Nc1ccc2cn[nH]c2c1)c1cnn(-c2ccccc2)n1,59.1% (active)
8,Cn1c(CC2CCN(S(=O)(=O)c3cccnc3)C2)nc2cccnc21 (centres undefined),13.9% (inactive)
9,COC(=O)C1CCN(C(=O)CC[C@H]2CNC(=O)[C@@H]3[C@@H](CCN3Cc3ccc(C)cc3)N2C)CC1,35.8% (active)
10,CCS(=O)(=O)Nc1cc(S(=O)(=O)Nc2cc(Cl)ccc2Cl)ccc1N1CCOCC1,2.1% (inactive)
11,CC1=C(C(=O)Nc2ccccc2)C(c2cccs2)n2ncnc2N1 (centres undefined),-32.6% (inactive)
12,O=C(NCCc1ccccc1)N1CCC(n2c(=O)[nH]c3cncnc32)C1 (centres undefined),5.93% (inactive)
13,Cc1ccc(-c2cc(C(F)F)n3ncc(C(=O)NCC(C)C)c3n2)cc1,25.9% (inactive)
14,Cc1nc(-c2ccc(C(=O)NCc3ccc4c(c3)OCO4)cc2)cs1,7.04% (inactive)
15,CCN1CCN(c2ccc(NC(=O)C3CCCCC3)cn2)C1=O,1.18% (inactive)
16,O=c1c2ccccc2n(Cc2ccccc2Cl)c(=O)n1Cc1ccco1,-2.33% (inactive)
17,COCCN1C(=O)Cc2c(C)nc(C3(C)CCCN(c4ccnc(C)n4)C3)nc21 (centres undefined),30.4% (active)
18,O=S(=O)(c1ccccc1)n1nc(-c2cccnc2)nc1NCc1ccc(Cl)cc1,3.57% (inactive)
19,Cc1ccnc(SCc2nc(-c3ccc4c(c3)ncn4C)no2)n1,2.93% (inactive)
20,Cc1cnc(NC(=O)Cn2cnc3c2c(=O)n(C)c(=O)n3C)s1,19.6% (inactive)
21,Cc1ccc(CNC(=O)c2nc(-c3cn(-c4ccc(Br)cc4)nc3C)no2)o1,13.8% (inactive)
22,FC(F)(F)c1ccc(-c2cnc([C@@H]3COCCN3C3CCOCC3)[nH]2)cc1,2.96% (inactive)
23,CC(=O)Nc1ccc(S(=O)(=O)NCc2cn3ccccc3n2)cc1,-7.51% (inactive)

row,Compound,inhibition
1,O=C(CSc1ccc2nnc(-c3ccccc3)n2n1)N1CCCc2ccccc21,29.4% (inactive)
2,COc1ccc(-c2noc(CN(C3CCCCC3)S(=O)(=O)c3ccc(OC)cc3)n2)cc1,14% (inactive)
3,N#Cc1ccc(-c2nc(CS(=O)(=O)c3ccc(Cl)cc3)no2)cc1,-6.87% (inactive)
4,Cc1ccc(NCc2cc3c(C)nn(-c4ccccc4)c3[nH]c2=O)cc1C,76.5% (active)
5,O=C(C1CC1)N1CC[C@@H]2Oc3ccccc3S(=O)(=O)N(Cc3ccccc3)[C@H]2CC1,-86.6% (inactive)
6,COc1ccc(-c2noc(C3(c4ccccc4)CCOCC3)n2)cc1,19.2% (inactive)
7,O=C(C1Cc2ccccc2CN1S(=O)(=O)c1ccc2c(c1)OCCO2)N1CCCC1 (centres undefined),1.43% (inactive)
8,CCc1ccccc1NC(=O)CSc1nnc(-c2ccncc2)o1,54.3% (active)
9,O=C(NCc1ccco1)c1ccc2c(=O)nc3c(-c4ccc(F)cc4)n[nH]n3c2c1,-4.4% (inactive)
10,CN1CCCN(C(=O)c2cc(-c3ccn(C)n3)n3ccccc23)CC1,-22.2% (inactive)
11,O=C(Nc1c2c(nn1-c1cccc(Cl)c1)CS(=O)(=O)C2)c1cccs1,9.3% (inactive)
12,CC1(C)[C@H](Cc2cc(-c3ccccc3)on2)C[C@@H]1NC(=O)C1CC1,-0.801% (inactive)
13,CC(C)c1nnc(NC(=O)C2CC(=O)N(CCc3ccc(F)cc3)C2)s1 (centres undefined),-27.4% (inactive)
14,CNc1cncc(C2CCCN2C(=O)Cc2ccc3c(c2)OCO3)n1 (centres undefined),-1.13% (inactive)
15,Cc1cc(C)cc(NC(=O)Cn2cnc(-c3nc(C)cs3)c2)c1,-4.24% (inactive)
16,Cc1cccc(NC(=O)Cn2c(C)ccc(NC(=O)Nc3cccc(C)c3)c2=O)c1,26.5% (inactive)
17,Cc1ccc(-n2cc(-c3noc(C(=O)Nc4ccc(F)cc4C)n3)nn2)cc1,99% (active)
18,COCCN1Cc2c(C(=O)N3CCCCC3)ncn2-c2ccccc2S1(=O)=O,-27.7% (inactive)
19,COc1ccccc1C(=O)Nc1cccc(Oc2ccccc2)c1,11.4% (inactive)
20,CCc1cc(=O)n(CC(=O)NCC2CCCO2)c(N)n1 (centres undefined),0.518% (inactive)
21,CNC1C(OC2C(OC3C(O)C(O)C(OC(N)=O)C(O)C3N=C(N)N)OC(C)C2(O)CO)OC(CO)C(O)C1O (centres undefined),0.384% (inactive)
22,CC(C)Nc1ncnc2c1c(C(=O)N1CCCC1)c1ccccn12,55.5% (active)
23,Fc1ccc(-n2cc(-c3ccccc3)c3c(NCc4ccco4)ncnc32)cc1,5.27% (inactive)

row,Compound,inhibition
1,COc1cc(C(=O)N(c2ccccn2)C2CCCCC2)cc(OC)c1OC,-3.54% (inactive)
2,O=C(O)c1ccc2c(=O)n3c(nc2c1)/C(=C/c1cccc(C(F)(F)F)c1)CC3,14.9% (inactive)
3,Cc1ccn2cc(-c3ccc(NS(=O)(=O)c4cc(C)c(C)cc4C)cc3)nc2n1,21.4% (inactive)
4,CCc1cccc(C)c1NC(=O)CSc1nc2c(c(=O)[nH]1)CCCC2,18% (inactive)
5,Cc1ccc(CCNCc2c(C(=O)O)n(C)c3ccccc23)cc1,-1.77% (inactive)
6,O=C(COC(=O)c1ccc(F)cc1)NC1CCCc2ccccc21 (centres undefined),7.36% (inactive)
7,CN1[C@@H](CCC(=O)N2CCc3ccccc32)CNC(=O)[C@@H]2[C@H]1CCN2Cc1ncc[nH]1,-8.85% (inactive)
8,Cc1ccc2cc(CNc3ccccc3)c(=O)n(CC(=O)Nc3ccccc3C)c2c1,92.8% (active)
9,Cc1cccc(-c2nnc3ccc(N4CCC(C(=O)NC(C)Cc5ccco5)CC4)nn23)c1 (centres undefined),-6.13% (inactive)
10,Cc1cccc(CNC(=O)CN2C(=O)C3CCCN3C(=O)c3cccc(C)c32)c1 (centres undefined),5.77% (inactive)
11,CC(c1ccccc1)n1c(CCCNC(=O)C2CCCCC2)nc2ccccc21 (centres undefined),-8.43% (inactive)
12,Cc1cc(-c2nnc(SCC(=O)Nc3ccc(Br)c(C)c3)n2N)n[nH]1,31% (active)
13,Cc1cc(OCC(=O)Oc2ccc(-n3cnnn3)cc2)cc(C)c1Cl,44.3% (active)
14,COc1ccccc1NS(=O)(=O)c1ccc2oc(Nc3ccc(Cl)c(C(F)(F)F)c3)nc2c1,-24.6% (inactive)
15,CCOc1cc(S(=O)(=O)Nc2ccc3cn[nH]c3c2)ccc1Cl,22.3% (inactive)
16,CCN(C)C(=O)c1cc(-c2ccn(-c3ccccc3)n2)n2ccccc12,-39.1% (inactive)
17,Cc1cc(C)cc(NC(=O)c2cnc3sc4c(n3c2=O)CCCC4)c1,3.8% (inactive)
18,CCOc1ccc(-c2noc(-c3nn(-c4cccc(OC)c4)ccc3=O)n2)cc1,81.8% (active)
19,Cc1cccc(N2CCN(S(=O)(=O)c3c[nH]c(-c4nnc(C)o4)c3)CC2C)c1 (centres undefined),12.2% (inactive)
20,CCCc1noc(-c2ccc(-n3ncc(C(=O)N4CCOCC4)c3C)nc2)n1,0.113% (inactive)
